Measurements as given in paper PMC5540273 (PLoS ONE, 2017).

System: ZAK
Conditions: concentration: 1 μM, replicates: in singlicate; n = 1
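Note: KINOMEscan kinase panel screen.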

Row | Compound | %Inh
1 | Cc1ccc(-c2nc(Nc3ccncc3)c3ccccc3n2)s1 [GSK189015] | 0%
2 | CNc1nc(-c2ccc3c(N)n[nH]c3c2)cc(N2C[C@@H](C(=O)NC3CCCCC3)OC[C@H]2C)n1 [GSK2375584] | 0%
3 | Cn1cnc2c(N)ncnc21 [SKF-97623] | 0%
4 | Fc1ccc(-c2nc[nH]c2-c2ccncc2)cc1 [SB-217360] | 0%
5 | COc1cccc(NC(=O)Nc2ccc(C)c(-c3ccc(C(=O)Nc4ccncc4)cc3)c2)c1 [GSK1398474] | 50%
6 | Nc1ncnc2occ(-c3ccc4c(c3)CCN4C(=O)Cc3cc(F)ccc3F)c12 [GSK2645446] | 0%
7 | COc1ccc(CSc2nnc(-c3ccc4nccn4c3)o2)cc1C(F)(F)F | 0%
8 | Cc1cccc2c(-c3ccncn3)c(-c3ccc(F)cc3)nn12 [GW515532] | 9%
9 | Cc1ccccc1-c1cc(-c2c[nH]nc2-c2ccccn2)ccn1 [GW680061] | 0%
10 | CCCCc1nn2ncccc2c1-c1ccnc(NC2CC2)n1 [GW684374] | 24%
11 | CCn1c(-c2ccccc2)nc2cnccc21 [SB-733416] | 7%
12 | Cn1cncc1-c1cc2c(Nc3ccc(OCc4ccccc4)cc3)ncnc2cn1 [GW281179] | 43%
13 | Cc1c(Cn2c3ccccc3n3c(=O)cc(N4CCOCC4)nc23)cccc1C(F)(F)F [GSK2306394] | 1%
14 | CS(=O)(=O)CCNCc1nc(-c2ccc3ncnc(Nc4ccc(OCc5ccccc5)c(Cl)c4)c3c2)cs1.Cl [GW582764] | 5%
